The sample as a whole holds a higher share of hits than the screen did.
Methyltransferases = Primary Screen for Target Class Profiling of Small Molecule Inhibitors of Methyltransferases. calls only at 40 µM. AID 1745853, 2022. purified enzyme, MTase-Glo SAH luminescence; active compounds read low. 25,000 tested, 3.9% active; call rule not given here
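Each enzyme was assayed with SAM and its substrate. SAH formation detected by MTase-Glo luminescence; single-point 40 uM screen[…].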
* = called active by the depositor; i = inactive; + = active, no number; ! = not confirmed by another sample. % is set by controls: 0 for no effect and ±100 for the full control effect.

SMILES	Methyltransferases
Nc1nonc1-c1nc2cnccc2n1C1CCCCC1	+
Cc1ccc(C)c(N2CCN(CCN3C(=O)c4ccc(-c5ccco5)n4CC3(C)C(=O)NC3CCCCCC3)CC2)c1 (centres undefined)	i
O=C(CCc1nnc2n(Cc3ccc(Cl)cc3)c(=O)c3ccccc3n12)N1CCC(N2CCCCC2)CC1	+
c1ccc(CCCN2CC[C@H](c3nc4ccccc4s3)C2)cc1	i
Cc1ccc(Cn2nc3n(CC(C)C)c(=O)c4ccccc4n3c2=O)cc1	i
Cc1c(OCC(F)(F)F)ccnc1CS(=O)c1nc2ccccc2[nH]1 (centres undefined)	+
O=C(Cn1nc2n(CCc3ccccc3)c(=O)c3ccccc3n2c1=O)Nc1cccc(Cl)c1	i
Cc1cc2c(cc3n2CC(C)(C(=O)NC2CCCCC2)N(Cc2cccc(Cl)c2)C3=O)o1 (centres undefined)	i
O=C(c1ccco1)N1CCC2(CCN(CCCn3cccn3)CC2)C(CO)C1 (centres undefined)	i
COc1cccc(N2C(=O)c3cc4ccccc4n3CC2(C)C(=O)NC2CCCC2)c1 (centres undefined)	i
CCOC(=O)c1cc(Nc2ccccc2)c2cc(Cl)ccc2n1	i
CC(C)CC(=O)OC[C@H]1O[C@@](COC(=O)CC(C)C)(O[C@H]2O[C@H](CO)[C@@H](O)[C@H](O)[C@H]2OC(=O)CC(C)C)[C@@H](OC(=O)CC(C)C)[C@@H]1O	i
Fc1ccccc1CN1CCC[C@H]1c1nc(-c2ccnc(N3CCOCC3)c2)no1	i
CC1(C(=O)NCc2ccccc2)Cn2cnc(C(=O)NCc3cccnc3)c2C(=O)N1C1CC1 (centres undefined)	i
CC1(C)CC[C@]2(C(=O)O[C@@H]3O[C@H](CO)[C@@H](O)[C@H](O)[C@H]3O)CC[C@]3(C)C(=CCC4[C@@]5(C)C[C@@H](O)[C@H](O)[C@@](C)(CO)C5[C@H](O)C[C@]43C)C2[C@@H]1O (some centres undefined)	+
COc1cc2c(Nc3cc(F)c(Cl)c(Cl)c3)ncnc2cc1OCC1CCCN(C)CCC1	+
N=C(N)SCCN	+
CCCN1C(=O)c2c(C(=O)NCc3ccccc3)ncn2CC1(C)C(=O)NCCC(C)C (centres undefined)	i
CN(C)CCCN1c2ccccc2Sc2ccccc21	i
O=S(=O)(NCCc1ccccc1)c1ccc2[nH]c3c(c2c1)CCCC3	i
CC1(C(=O)NC2CCCCCCC2)Cn2c(cc3occc32)C(=O)N1CCN1CCCCCC1 (centres undefined)	i
Cn1c(=O)n(C)c2cc(S(=O)(=O)Nc3ccc(Br)cc3)ccc21	i
CNC(=O)Cn1nc(C2CCN(C(=O)c3ccccc3F)CC2)c2c1CCOC2	i
COc1ccc(-c2n[nH]c3c2CC(=O)N(c2ccccc2)C3)cn1	i
CN1C(=O)c2cc(C(=O)NCCc3ccccc3)nn2CC1(C)C(=O)NCc1ccc(F)cc1 (centres undefined)	i
SMILES	Methyltransferases
CCc1cc(=O)n(CC(=O)Nc2ccccc2OC)c(N2CCOCC2)n1	i
COc1ccc(CN2CCOc3nc(-c4cccc(C(F)(F)F)c4)ncc3C2=O)cc1	i
CCC(C)C(N)C(=O)NCCN1CCOCC1 (centres undefined)	i
C[C@@H]1O[C@@H](O[C@H]2[C@H](OC(=O)C34CCC(C)(C)CC3C3=CCC5C6(C)CC(O)C(O[C@@H]7O[C@H](CO)[C@@H](O)[C@H](O)[C@H]7O)C(C)(C(=O)O)C6CCC5(C)C3(CO)CC4)O[C@H](C)[C@H](O)[C@@H]2O)[C@H](O)[C@H](O)[C@H]1O[C@@H]1OC[C@@H](O)[C@H](O)[C@H]1O (some centres undefined)	+
N#Cc1cccnc1-c1cccc(C(=O)NCCNC(=O)c2ccccc2)c1	i
CC1C(OC(=O)c2ccccc2)C(O)C2C(C(=O)O)=COC(OC3OC(CO)C(O)C(O)C3O)C12 (centres undefined)	i
COC(=O)[C@H](O)[C@H]1C(C)(C)[C@H](OC(C)=O)[C@@]2(O)C(=O)[C@]1(C)C1CC[C@]3(C)C(CC(=O)O[C@H]3c3ccoc3)[C@]13O[C@@H]32 (some centres undefined)	i
COc1ccc(OC)c(S(=O)(=O)N2CCc3nc(-c4ccccc4)[nH]c3C2)c1	i
Cc1nc(N2CCCC2)nc(N2CCC3(CC2)OCCCC3O)c1C (centres undefined)	i
CCCn1c(=O)c2cc(Cl)ccc2n2c(SCC(=O)Nc3ccc(OC)cc3)nnc12	i
CN1CCN(CCOc2cc(OC3CCOCC3)c3c(Nc4c(Cl)ccc5c4OCO5)ncnc3c2)CC1	+
O=c1[nH]ccc2nc(-c3ccc(CN4CCC(c5nc(-c6ccccn6)n[nH]5)CC4)cc3)c(-c3ccccc3)cc12	+
NC(=O)CN1C(=O)[C@@H]2CN(C(=O)c3cccs3)CCN2C1=O	i
CC1(C)C2CCC1(C)C(OC(=O)C(O)(CC(=O)O)CC(=O)O)C2 (centres undefined)	+
CCCn1c(=O)c2ccc(C(=O)NC3CCCC3)cc2n2c(=O)n(Cc3cccc(OC)c3)nc12	i
CCOC(=O)c1cc2n(n1)CC(C)(C(=O)NC1CCCC1)N(Cc1ccc(OCC)cc1)C2=O (centres undefined)	i
COc1ccc(CNC(=O)Cn2ccc3cc(S(=O)(=O)N4CCC(C)CC4)ccc32)cc1OC	i
CCc1nn(CCO)c(CC)c1Oc1cc(C#N)cc(C#N)c1	i
CCC(C)N1C(=O)c2ccccc2CC1(C)C(=O)NC1CCCCCCC1 (centres undefined)	i
O=C(c1ccncc1)N1CCC2(CC1)CN(c1ncccn1)CC2CO (centres undefined)	i
c1ccc(CCc2nc3nccc(-c4cccnc4)n3n2)cc1	i
Cc1cccc(N2CCN(C(=O)CCc3nnc4n(CC(C)C)c(=O)c5ccccc5n34)CC2)c1C	+
OCC1(CC2CC2)CCCN(Cc2ccc(C(F)(F)F)nc2)C1 (centres undefined)	i
Cc1nc(N(C)C)ncc1C(=O)N1CCN(c2ccccc2C#N)CC1	i
COc1cccc(NS(=O)(=O)c2cc3[nH]c(=O)[nH]c3cc2Cl)c1	i
SMILES	Methyltransferases
COc1cc(OC)cc(N2C(=O)c3ccc(-c4ccco4)n3CC2(C)C(=O)NC2CCCC2)c1 (centres undefined)	i
CCCN1C(=O)c2c(C(=O)NCc3ccc(OC(C)C)cc3)ncn2CC1(C)C(=O)NCc1ccc(C)cc1 (centres undefined)	i
CS(=O)(=O)c1cccc(CNc2nc(Nc3ccc4c(c3)CCC(=O)N4)ncc2C(F)(F)F)c1	+
CCOc1cccc(NC(=O)c2ccc(N3CCCC3)c(C(F)(F)F)c2)c1	i
C/C(=N\N=C(N)N)c1cc(NC(=O)CCCCCCCCC(=O)Nc2cc(/C(C)=N/N=C(N)N)cc(/C(C)=N/N=C(N)N)c2)cc(/C(C)=N/N=C(N)N)c1	+
CCCn1c(=O)c2cc(Cl)ccc2n2c(SCC(=O)Nc3ccccc3OC)nnc12	i
CCNC(=O)Nc1ccc(OCC(=O)N2CCN(c3ccccn3)CC2)nc1	i
CC1(C)CCC2(C(=O)OC3OC(COC4OC(CO)C(O)C(O)C4O)C(O)C(O)C3O)CCC3(C)C(=CCC4C5(C)CCC(OC6OCC(O)C(O)C6O)C(C)(C)C5CCC43C)C2C1O (centres undefined)	i
CCCn1c(=O)c2ccc(Cl)cc2n2c(=O)n(Cc3cccc(F)c3)nc12	i
CC1(C(=O)NCc2ccc(F)cc2)Cn2cnc(C(=O)NCCc3ccc(Cl)cc3)c2C(=O)N1C1CC1 (centres undefined)	i

From PubChem
